# HP1b chromo inh = inhibitors of HP1-beta chromodomain binding to methylated histone tails. P83916. AlphaScreen HP1-beta / biotin-H3K9me3 peptide binding. Potency, µM (top dose mostly 114 µM), for inactives: at the highest dose activity change, negative = inhibition, hits mostly inhibitors. hit rate 0.56% among 390,000. AID 540317; note: nearly all actives have a fitted effect of over 70% in size
#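 AlphaScreen: HP1-beta (50 nM) preformed 30 min with biotin-H3(1-18)K9me3 peptide (50 nM) in PBS pH 7.4, 0.01% Tween-20. Compound added for 30 min at RT, then streptavidin donor/nickel chelate acceptor beads (10 ug/mL) for 30 min.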
# BAZ2B inh = blocks human BAZ2B | AlphaScreen BAZ2B-H3K14Ac peptide displacement | hit rate 4.4% among 360,000 | Potency, µM (doses to about 114 µM), without a hit: at the highest dose activity change, negative = inhibition, usual class: inhibitors | Q9UIF8 | AID 504333; note: % is set by controls: 0 for no effect and ±100 for the full control effect; nearly all actives have a fitted effect of over 60% in size
#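 Complex of BAZ2B and biotin-H3K14Ac (50 nM apiece) forms over 30 min at RT, then faces library compounds up to 110 uM for another 30 min; AlphaScreen beads added, 20 min dark incubation, luminescence read.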
# G9a block = blocks human histone lysine methyltransferase G9a | Q96KQ7 | G9a H3K9 monomethylation, AlphaScreen, 2 h | hit rate 8.8% among 350,000 | Potency, µM (highest dose often 102 µM), for the others: at the top dose activity, negative = inhibition, usual class: inhibitors; note: % is set by controls: 0 for no effect and ±100 for the full control effect; nearly all actives have a fitted effect of over 75% in size
#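 Using a bead-based AlphaScreen, monomethylated H3K9 product from 2 h room-temperature reactions (G9a 20 nM, peptide 500 nM, SAM 20 uM) was detected with 0.5 ug/mL rabbit anti-H3K9me1 antibody.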
# JMJD2A Tudor = inhibitors of human JMJD2A Tudor domain. O75164. hit rate 4.4% among 390,000. Potency, µM (top dose mostly 114 µM), inactives show at the top dose activity change, negative = inhibition, usual class: inhibitors. AlphaScreen JMJD2A-Tudor / H3K4me3 peptide binding. AID 504339; note: % is set by controls: 0 for no effect and ±100 for the full control effect; nearly all actives have a fitted effect of over 50% in size
# Sfp PPTase inh = blocks B. subtilis Sfp PPTase activity; AID 1490; Biochemical Sfp PPTase activity, qHTS; Potency, µM, for the others: largest response in the series, negative = inhibition, most hits filed as inhibitors; hit rate 3.5% among 310,000; Q9F4F7;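 note: the enzyme is Sfp with the accession as filed and its product quenches rhodamine fluorescence; 0% = enzyme reaction without inhibitor and -100% = no enzyme wells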
#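 Fluorescence-quenching assay with 15 nM Sfp, 5 uM rhodamine-CoA and 12.5 uM BHQ-2-labelled ybbR peptide in pH 7.6 Hepes/MgCl2 buffer. Enzyme was pre-incubated with compound for 15 min at room temperature. Rate was taken from the 30-min fluorescence change (525/598 nm).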
# PLK1 PBD block = inhibitors of human PLK1 polo-box domain binding. P53350. Plk1 PBD binding of FITC phosphopeptide, fluorescence polarization. Potency, µM, without a hit: max response, negative = inhibition, actives largely listed as inhibitors. hit rate 2.8% among 360,000; note: series mostly up to about 57 µM; % is set by controls: 0 for no effect and ±100 for the full control effect; nearly all actives have a fitted effect of over 65% in size
# Target sequence (P53350 whole entry, looked up, the tested form may be a part): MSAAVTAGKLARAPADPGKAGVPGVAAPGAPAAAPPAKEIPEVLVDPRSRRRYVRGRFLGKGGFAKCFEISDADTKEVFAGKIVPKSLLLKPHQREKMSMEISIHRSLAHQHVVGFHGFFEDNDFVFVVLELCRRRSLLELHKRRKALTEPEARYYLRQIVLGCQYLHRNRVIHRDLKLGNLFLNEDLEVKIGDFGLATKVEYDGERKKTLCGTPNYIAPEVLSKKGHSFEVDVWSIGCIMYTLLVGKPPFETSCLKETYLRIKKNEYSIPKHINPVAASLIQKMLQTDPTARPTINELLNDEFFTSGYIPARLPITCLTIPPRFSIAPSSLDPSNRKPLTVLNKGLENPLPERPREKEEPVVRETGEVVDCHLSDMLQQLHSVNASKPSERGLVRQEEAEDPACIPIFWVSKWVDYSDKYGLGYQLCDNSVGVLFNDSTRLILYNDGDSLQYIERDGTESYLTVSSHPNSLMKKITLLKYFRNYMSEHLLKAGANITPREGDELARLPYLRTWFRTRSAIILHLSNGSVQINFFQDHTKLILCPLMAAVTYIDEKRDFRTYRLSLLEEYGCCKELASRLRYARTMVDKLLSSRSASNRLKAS
# * hit, by the source's call; ? = inconclusive; · = no result shown; [ ] = another dose, or the depositor's remark. In the library only some 12% were active in any assay of this set; here they are far more common. Calls come from the whole dose curve; as a rule, active = well fitted curve in the direction sought with a large enough effect; inconclusive = small, poorly fitted or top-dose-only effect, or another doubt; inactive = no such curve, though single readings can be large; an effect the other way counts as inactive or inconclusive. Potency is the fitted concentration of half-maximal effect.
SMILES,HP1b chromo inh,BAZ2B inh,G9a block,JMJD2A Tudor,Sfp PPTase inh,PLK1 PBD block
COc1cccc(CC2(CO)CCCN(Cc3cn[nH]c3-c3cc(C)ccc3C)C2)c1 (configuration not stated),30%,-11%,·,-25%,2%,6%
CCCCC(CC)C/C=C1\CC(C(=O)OCC)Oc2ccccc21 (stereo not drawn) (tested in a mixture with another compound),·,·,67%,·,10%,·
COc1ccc(CNC(=O)Cc2csc3nc(-c4ccc(C)cc4)cn23)cc1,18%[57 µM],-9%,-7%[59 µM],-17%,·,·
CCOC(=O)c1cnc2c(Cl)c(Cl)ccc2c1Nc1ccc(N(C)C)cc1,1%,-30%,?,?,·,·
O=C(Cn1c(-c2ccccc2)c[n+]2ccsc12)c1ccccc1,25%,-14%,?,-7%,-2%,-9%
CCOc1ccccc1OCC(=O)Nc1cc2c(cc1C(=O)O)OCCCO2,57%,-11%,25µM*,-1%,79µM*,-15%
Oc1ccccc1C(=S)N1CCCC1,-16%,5%,14%[0.501 µM],-2%,50µM*,?
Cc1cccc(CN2CCN(C3CN(Cc4ccc(F)cc4)S(=O)(=O)C3)CC2)c1 (configuration not stated),·,·,·,·,·,-3%
COc1ccc(CNCCNC(=O)c2cccs2)cc1OC,?,·,11µM*,20µM*,-8%,6%
COc1ccc(C(=S)N2CCN(S(=O)(=O)c3ccccc3)CC2)cc1,58%,-23%,13%,24%,6%,6%
COc1ccc(S(=O)(=O)NC(=O)C2(C)CCN2C(=O)C2CCCCC2)cc1OC (configuration not stated),·,·,·,·,·,7%
Cc1ccc([C@H]2N[C@]3(CCCN(Cc4ccc(C(F)(F)F)cc4)C3=O)[C@H]3C(=O)N(C)C(=O)[C@@H]23)cc1,·,·,·,·,·,-11%
COc1ccc2ccc(O)c(CN(C)CC(=O)Nc3ccccc3C(F)(F)F)c2c1,-20%,-13%,7.9µM*,?,-9%,11µM*
CCOC(=O)c1ccc(NC(=O)Cn2nc(SC)c(S(=O)(=O)c3ccc(Cl)cc3)c2N)cc1,28%,-20%,-4%[59 µM],-23%,·,·
COc1cc(F)ccc1S(=O)(=O)n1c(C)nc2ccccc21,41%,5%,·,-7%,0%,-13%
Cc1ccc(S(=O)(=O)NCc2nnnn2-c2ccc(F)cc2)cc1,·,·,·,·,·,4%
Cc1ccccc1OCC(=O)NN1C(=O)C2C3C=CC(O3)C2C1=O (configuration not stated),-2%,-17%,?,-17%,50µM*,-19%
COc1ccc(-c2sc3ccc(N4CCOCC4)cc3c2C#CC(C)(C)O)cc1,27%,50µM*,-2%[0.501 µM],?,·,2%
O=C(Nc1ccc(F)cc1)c1nc[nH]c1C(=O)O,96%,4.5µM*,-4%[2.33 µM],10µM*,-2%,-15%
O=C(Nc1ccccc1)Nc1nnc(Cc2ccccc2F)s1,24%,2%,17%,4%,-5%,-5%
CCOc1ccc(-c2nc(SCC(=O)Nc3ccc(C)c(C)c3)n3[nH]c(=O)cc3n2)cc1,?,50µM*,-4%[59 µM],50µM*,·,·
NNc1cc(C(=O)O)ccc1Cl,?,?,·,25µM*,?,?
CC(C)CN(C(=O)CSc1nnc2ccccn12)c1c(N)n(CC(C)C)c(=O)[nH]c1=O,10%,-2%,45µM*,-6%,-1%,-10%
CC(C)C1CC(CCNCc2ccc(N(C)C)cc2)(c2ccccc2)CCO1 (configuration not stated),?,25µM*,35µM*,32µM*,4%,-10%
O=C1CN(C(=O)COc2ccccc2F)c2ccccc2N1,10%,4%,50µM*,-19%,-12%,-4%
SMILES,HP1b chromo inh,BAZ2B inh,G9a block,JMJD2A Tudor,Sfp PPTase inh,PLK1 PBD block
COc1ccc(NC(C)=O)cc1NC(C)C(=O)Nc1ccc(F)c(F)c1F (configuration not stated),36%,-11%,50µM*,-17%,3%,-7%
CCOC(=O)C(CC)Sc1nnc2[nH]c(=O)cc(C)n12 (configuration not stated),-1%,-1%,-1%[59 µM],-15%,·,·
COc1ccc(C(=O)NCC(c2ccco2)S(=O)(=O)c2ccc(F)cc2)cc1 (configuration not stated),-9%,-2%,4%[59 µM],-7%,·,·
CCN1CCN(CCCNC(=O)Cn2c(-c3cccs3)cc3cc(F)ccc32)CC1,36%,-11%,-41%[59 µM],-24%,·,·
CCN(CC)S(=O)(=O)c1cccc(C(=O)N/N=C(\C)c2ccc(O)cc2O)c1,30%,8.9µM*,28%,?,16%,120%
CC1CCC(N2CC(=O)N(C3CCCCC3)C(c3ccc(F)cc3)C2=O)CC1 (configuration not stated),32%,-1%,-1%[59 µM],6%,·,·
CN(C(=O)CSc1nnc(Nc2ccccc2)s1)c1c(N)n(Cc2ccccc2)c(=O)[nH]c1=O,-9%,-2%,?,-15%[11.4 µM],?,21µM*
CC(=O)NC(c1ccc(Cl)cc1)c1c(O)ccc2ccc(O)cc12 (configuration not stated),4%,-27%,40µM*,-34%,10%,-21%
COc1ccc(NC(=O)Cc2ccc(NC(=O)N3CCCCc4ccccc43)cc2)c(OC)c1,14%,-35%,-9%[59 µM],-33%,·,·
COC(=O)C1=C(C)N(CCCC(=O)O)C(=O)NC1c1cc2c(cc1[N+](=O)[O-])OCO2 (configuration not stated),-10%,?,7.9µM*,35µM*,32µM*,-22%
Cc1cccc(NC(=O)C2CCC(CNS(=O)(=O)c3ccc(Br)s3)CC2)c1 (configuration not stated),11%,2%,-7%[59 µM],-12%,·,·
NNc1nnc(-c2ccccc2)c(-c2ccccc2)n1,4%,79µM*,?,?,-23%,-9%
CCSC1=NC2(CCN(C(=O)NC3CCCCC3)CC2)N=C1c1ccc(C)cc1,22%,-3%[57.1 µM],6%[59 µM],12%,·,·
O=C(NCC1CCCCC1)c1cccc([N+](=O)[O-])c1,37%,?,·,-10%,-5%,1%

# Compound activity from PubChem BioAssay.
